# Laboratory results as given in the supplement of paper PMC10037445.
# In all, about 2,900 compounds were measured (“NF-kB SEAP reporter activity, fold change vs agonist alone”: median about 0.99, highest 2% from about 2.6 on). The full list was thinned out, with the highest values kept by preference.
# Columns and labels:
# RAW-Dual [1] = assay: NF-kB SEAP reporter activity, fold change vs agonist alone; cytotoxicity flag (confluency mask): cytotoxic (confluency <70% of control); higher = enhanced NF-kB activity
# How it was run: (§1)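 Library stock was pin-tooled at 50 nL into 384-well plates of RAW-Dual macrophages (50,000 cells/well, DMEM), followed 1 h later by a PRR agonist, and the cells were kept at 37 °C, 5% CO2. Supernatant collected after 20 hours was read for IRF by QuantiLuc luminescence and for NF-κB by QuantiBlue absorbance at 620 nm. Reporter activity is fold change over agonist-alone wells, and a well counted as cytotoxic when its IncuCyte confluency was below 70% of agonist controls in both mask sets.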
# RAW-Dual [2] = assay: NF-kB SEAP reporter activity, fold change vs agonist alone; higher = enhanced NF-kB activity; conditions: library stock concentration (final ~1000-fold dilution): 10 mM
# How it was run: as §1
# RAW-Dual [3] = assay: NF-kB SEAP reporter activity, fold change vs agonist alone; cytotoxicity flag (confluency mask): not cytotoxic; higher = enhanced NF-kB activity
# How it was run: as §1
# [4] = agonist: ODN 1826 (TLR9) 0.5 ug/mL
# [5] = agonist: Pam2CSK4 (TLR2/6) 0.1 ug/mL
# [6] = agonist: Pam3CSK4 (TLR2/1) 0.1 ug/mL
# [7] = cytotoxicity flag (confluency mask): not cytotoxic, agonist: Imiquimod (TLR7) […]
# [8] = cytotoxicity flag (confluency mask): not cytotoxic, agonist: MPLA (TLR4) […]
# [9] = cytotoxicity flag (confluency mask): cytotoxic (confluency <70% of control), agonist: Imiquimod (TLR7) […]
# [10] = cytotoxicity flag (confluency mask): cytotoxic (confluency <70% of control), agonist: MPLA (TLR4) […]
structure (smiles),measurement,setting,value
O=C(CCCCCCNC(=O)c1cnc(N(c2ccccc2)c2ccccc2Cl)nc1)NO (library stock concentration (final ~1000-fold dilution): 10 mM),NF-kB SEAP reporter activity,RAW-Dual [1]; agonist: LPS (TLR4) 0.1 ug/mL,4.23
same,NF-kB SEAP reporter activity,RAW-Dual [1]; [4],2.1
same,NF-kB SEAP reporter activity,RAW-Dual [1]; [5],0.586
same,NF-kB SEAP reporter activity,RAW-Dual [1]; [6],1.47
O=C(N/N=C/c1ccc(O)c(O)c1)c1cc2ccccc2cc1O,NF-kB SEAP reporter activity,RAW-Dual [2]; [7],0.605
same,NF-kB SEAP reporter activity,RAW-Dual [2]; [8],0.843
O=C(CCCCCCNC(=O)c1cnc(N(c2ccccc2)c2ccccc2)nc1)NO,NF-kB SEAP reporter activity,RAW-Dual [2]; [9],1.12
same,NF-kB SEAP reporter activity,RAW-Dual [2]; [10],2.14
CN(C)c1ccc(C(=O)NCCCCCCC(=O)NO)cc1,NF-kB SEAP reporter activity,RAW-Dual [2]; [9],2.83
same,NF-kB SEAP reporter activity,RAW-Dual [2]; [10],2.64
CCOC(=O)NCCCC(=O)NCCc1ccccc1 (library stock concentration (final ~1000-fold dilution): 10 mM),NF-kB SEAP reporter activity,RAW-Dual [3]; agonist: LPS (TLR4) 0.1 ug/mL,1.31
same,NF-kB SEAP reporter activity,RAW-Dual [3]; [4],0.995
same,NF-kB SEAP reporter activity,RAW-Dual [3]; [5],1.17
same,NF-kB SEAP reporter activity,RAW-Dual [3]; [6],1.06
CCN(CC)CCNC(=O)c1ccc(N)cc1.Cl (library stock concentration (final ~1000-fold dilution): 10 mM),NF-kB SEAP reporter activity,RAW-Dual [3]; agonist: LPS (TLR4) 0.1 ug/mL,0.999
same,NF-kB SEAP reporter activity,RAW-Dual [3]; [4],1.02
same,NF-kB SEAP reporter activity,RAW-Dual [3]; [5],0.923
same,NF-kB SEAP reporter activity,RAW-Dual [3]; [6],1.04
O=C(CCCCCCNC(=O)c1cnc(N(c2ccccc2)c2ccccc2Cl)nc1)NO,NF-kB SEAP reporter activity,RAW-Dual [2]; [9],1.51
same,NF-kB SEAP reporter activity,RAW-Dual [2]; [10],2.19
CCOC(=O)NCCCC(=O)NCCc1ccccc1,NF-kB SEAP reporter activity,RAW-Dual [2]; [7],0.961
same,NF-kB SEAP reporter activity,RAW-Dual [2]; [8],0.985
O=C(CCCCCCNC(=O)c1cnc(N(c2ccccc2)c2ccccc2)nc1)NO (library stock concentration (final ~1000-fold dilution): 10 mM),NF-kB SEAP reporter activity,RAW-Dual [1]; agonist: LPS (TLR4) 0.1 ug/mL,4.12
same,NF-kB SEAP reporter activity,RAW-Dual [1]; [4],1.3
same,NF-kB SEAP reporter activity,RAW-Dual [1]; [5],0.825
same,NF-kB SEAP reporter activity,RAW-Dual [1]; [6],1.08
CN(C)CCCNC(=O)c1ccc(-c2cc(O)c3ncccc3c2)cc1 (library stock concentration (final ~1000-fold dilution): 10 mM),NF-kB SEAP reporter activity,RAW-Dual [3]; agonist: LPS (TLR4) 0.1 ug/mL,0.881
same,NF-kB SEAP reporter activity,RAW-Dual [3]; [4],1.38
same,NF-kB SEAP reporter activity,RAW-Dual [3]; [5],1.13
same,NF-kB SEAP reporter activity,RAW-Dual [3]; [6],1.34
CCN(CC)CCNC(=O)c1ccc(N)cc1.Cl,NF-kB SEAP reporter activity,RAW-Dual [2]; [7],0.94
same,NF-kB SEAP reporter activity,RAW-Dual [2]; [8],1.05
O=C(CCCCCCC(=O)N/N=C/c1ccc(N(c2ccccc2)c2ccccc2)cc1)NO (library stock concentration (final ~1000-fold dilution): 10 mM),NF-kB SEAP reporter activity,RAW-Dual [1]; agonist: LPS (TLR4) 0.1 ug/mL,5.47
same,NF-kB SEAP reporter activity,RAW-Dual [1]; [4],2.71
same,NF-kB SEAP reporter activity,RAW-Dual [1]; [5],1.09
same,NF-kB SEAP reporter activity,RAW-Dual [1]; [6],1.61
